Several values for one entry are separate records, joined by “and”; a condition that tells them apart may be missing. Identical values can stand only once. About 2,100 (0.66%) of roughly 320,000 compounds were called active. Not shown: some 53% with an inconclusive outcome. Calls come from the whole dose curve; as a rule, active = well fitted inhibition curve with a large enough effect in the signal ratio, with a control signal flat (not every such curve was filed as active); inconclusive = small, poorly fitted or top-dose-only effect, or effect the other way, or a change in a side signal; inactive = flat fitted curve, though single readings scatter; the % refers to the signal ratio. The sample as a whole holds a higher share of actives than the screen did.
Potency is the fitted concentration of half-maximal effect.

The nature of this assay: qHTS Assay for Lipid Storage Modulators in Drosophila S3 Cells.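 For cell number change: cells counted by Cell Tracker Red CMTPX staining in the red channel.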 For lipid storage change, negative = inhibition: % is set by controls: 0 for no effect and ±100 for the full control effect. As to conditions: BODIPY lipid droplet fluorescence, 18-24 h, cells fed with added oleic acid; cell number change: measured here: cell count max response; series mostly up to 46.1 µM; lipid storage change, negative = inhibition: at the top concentration. The gist of the method:
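Laser-scanning cytometry quantifies lipid droplet accumulation (500–530 nm total intensity; droplet/cell object ratio) in oleic acid-fed (400 uM added) Drosophila S3 cells treated with a concentration series. 20 uM Triacsin C defined 100% inhibition.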
`O=C(CCc1nnc(COc2ccccc2)o1)NCc1ccccc1`: the “lipid storage change, negative = inhibition” value was 1.25% (inactive) and the cell number change came out at -8.23%.

Consider `CC(=O)/C=C\c1ccccc1OC(=O)c1cc2ccccc2oc1=O`, for which the “lipid storage change, negative = inhibition” value was -11.6% (inactive) and the cell number change was -9.71%.

`Cn1cc(CN2CCC(CO)CC2)c(-c2ccc(Oc3ccccc3)cc2)n1`: the “lipid storage change, negative = inhibition” value was 15.5% (inactive) and the cell number change is -5.37%.

Turning to `O=[N+]([O-])c1ccc(N2CCOCC2)cc1NCCCO`, the “lipid storage change, negative = inhibition” value is 6.02% (inactive) and the cell number change is 7.85%.

As to `COc1nc2ccccc2nc1CCC(=O)O`, the “lipid storage change, negative = inhibition” value was -2.96% (inactive) and the cell number change was -4.36%.

For `COC(=O)C1=C(C)N(Cc2ccccc2)C(=NCc2cccc(Cl)c2)N[C@H]1c1ccccc1`, the Potency entry is “inactive”; the cell number change was -18.9% and 6.44%.

For `CC(C)CC(OC(=O)c1nsc(Cl)c1Cl)C(=O)NCc1cccs1` (stereo unspecified), the “lipid storage change, negative = inhibition” value is 0.592% (inactive) and the cell number change was -3.42%.

On to `O=C(c1cc(-c2ccc(Cl)cc2)on1)N1CCN(c2ccc(F)cc2)CC1`, for which the Potency is 20.6 µM (active) and the cell number change was 8.11%.

Turning to `Cc1cnc2cc([N+](=O)[O-])ccc2n1`, the “lipid storage change, negative = inhibition” value was -3.52% (inactive) and the cell number change is 9.36%.

With `COCCn1c(=O)[nH]c2cc(C(=O)NC(C)C)ccc2c1=O`, the “lipid storage change, negative = inhibition” value is 9.58% (inactive) and the cell number change amounted to 2.66%.

Take `COc1cnc(-c2ccccc2)nc1Oc1ccccc1C`: the Potency is 5.17 µM (active) and the cell number change was -26.8%.

For `CC1=C(C)CC(C(=O)NNC(=O)c2csc(C)c2C)C(C(=O)O)C1` (stereo unspecified), the “lipid storage change, negative = inhibition” value was 5.9% (inactive) and the cell number change stood at -1.11%.

Consider `O=C(Nc1ccccc1)OC(CN1CCCCC1)C(F)(F)F` (stereo unspecified), for which the “lipid storage change, negative = inhibition” value is 7.04% (inactive) and the cell number change amounted to -2.34%.

As for `O=C(NCc1ccncc1)C1CCN(S(=O)(=O)c2ccc(F)cc2)CC1`, the molecule was called inactive and the cell number change is 1.32%.

As for `O=C(CCN1CCc2ccccc2C1)Nc1ccc(F)c(F)c1`, the “lipid storage change, negative = inhibition” value was 14.2% (inactive).

For the molecule `CC(=O)Nc1nc(=O)c2ccccc2s1`, the “lipid storage change, negative = inhibition” value is 14.6% (inactive) and the cell number change is -8.23%.

As to `COc1ccc(CCNC(=O)C(NC(=O)OCc2ccccc2)C(C)C)cc1OC` (stereo unspecified), the “lipid storage change, negative = inhibition” value is 3.69% (inactive) and the cell number change is 2.79%.

Consider `CCc1ccc(CN(C)C(=O)c2cc(COc3cccc4cnccc34)on2)cc1`, for which the outcome was inactive and the cell number change is 14.5%.

For the molecule `CN1/C(=C\C=Nc2ccc3ccccc3c2)C(C)(C)c2ccccc21`, the “lipid storage change, negative = inhibition” value was -22.9% (inactive) and the cell number change is 6.9%.

In the case of `CCOc1ccccc1C(=O)N/N=C/c1coc2ccc(C)cc2c1=O`, the Potency is 10.3 µM (active) and the cell number change was -20.2%.

As to `O=C(O)CC(Cc1ccc(Br)cc1)C(=O)O` (stereo unspecified), the call was inactive and the cell number change stood at -24.7%.

For the molecule `COc1ccc(S(=O)(=O)N(C)CC(=O)N2CCCCCC2)cc1`, the “lipid storage change, negative = inhibition” value is 9.93% (inactive) and the cell number change worked out at 7.92%.

Regarding `COc1ccc([C@H]2CC(=O)C=C(c3ccc(OC)c(F)c3)C2)cc1`, the Potency was 0.731 µM (active) and the cell number change is 1.81%.

For `COC(=O)c1sc(N)c(C(=O)OC)c1COC(=O)C12CC3CC(CC(O)(C3)C1)C2`, the call was inactive and the cell number change was -15.1%.

`CCc1ccc(NC(=O)C(=S)NC2CCCCC2)cc1`: the “lipid storage change, negative = inhibition” value is 0.149% (inactive) and the cell number change was 1.88%.

Regarding `Cc1ccc(S(=O)(=O)N2CCc3ccccc3C2CN2C(=O)c3ccccc3C2=O)cc1` (stereo unspecified), the result was inactive.

For `CC(C)c1nnc(NC(=O)c2nc(S(=O)(=O)Cc3ccccc3F)ncc2Cl)s1`, the Potency was 1.64 µM (active) and the cell number change was -17.7%.

As to `O=C(NC1CC1)c1cc(-c2ccccn2)nc2ccccc12`, the “lipid storage change, negative = inhibition” value is 5.07% (inactive) and the cell number change stood at -1.09%.

For the molecule `Cc1ccc(S(=O)(=O)N2CCN(C(=O)CN3CCc4ccccc4C3)CC2)cc1`, the molecule was called inactive and the cell number change is 21.3%.

With `CCN(CC)C(=O)CSc1nc(-c2cccs2)cc(-c2cccs2)c1C#N`, the Potency was 14.6 µM (active) and the cell number change was -14%.

Consider `CC(Oc1cc2oc(=O)c3c(c2cc1Cl)CCC3)C(=O)NCCCN1CCCC1=O` (stereo unspecified), for which the Potency is 1.64 µM (active) and the cell number change was found to be -19.6%.

In the case of `COc1ccc(C2CC(c3cccs3)=NN2C(=O)c2ccccc2)cc1OC` (stereo unspecified), the “lipid storage change, negative = inhibition” value is -4.84% (inactive) and the cell number change came out at 0.175%.

For the molecule `Cc1cc(-n2cnnn2)cc(C)c1S(=O)(=O)NCCOc1ccccc1`, the molecule was classed as inactive and the cell number change is -19.8%.

With `CN(C)C(=O)c1nc2ccc(Cl)cn2c1CNCc1ccccc1OC(F)(F)F`, the “lipid storage change, negative = inhibition” value is 4.92% (inactive) and the cell number change was determined as -4.39%.

For the molecule `S=C(c1cn(Cc2ccccc2)c2ccccc12)N1CCOCC1`, the “lipid storage change, negative = inhibition” value was 5.71% (inactive) and the cell number change came to 4.05%.

For `COC(=O)C1(C)NC(c2ccc(O)cc2)C2C(=O)N(c3ccc(C)cc3)C(=O)C21` (stereo unspecified), the “lipid storage change, negative = inhibition” value is -17% (inactive) and the cell number change is -4.99%.

Regarding `CC(=O)NS(=O)(=O)c1ccc(NC(=O)c2cc(-c3ccc(C)cc3)nc3ccccc23)cc1`, the “lipid storage change, negative = inhibition” value is 0.28% (inactive) and the cell number change turned out to be 13.2%.

As to `CCCSc1ccc([C@@H]2[C@H]3C(=O)N(CC)C(=O)[C@H]3[C@]3(C(=O)OC)CCCN23)cc1OC`, the “lipid storage change, negative = inhibition” value was 14.4% (inactive) and the cell number change came out at 11.7%.

With `Cc1ccccc1C(=O)Nc1ccc2nc3n(c(=O)c2c1)CCCC3`, the “lipid storage change, negative = inhibition” value is -12.1% (inactive) and the cell number change was determined as 22.5%.

Take `CCC(=O)N/N=C/c1ccc(-c2ccc([N+](=O)[O-])cc2)o1`: the “lipid storage change, negative = inhibition” value was 20.1% (inactive) and the cell number change is 3.62%.

`CCc1ccc(NC(=O)CN2C(=O)CSC2=O)cc1`: the “lipid storage change, negative = inhibition” value was -5.64% (inactive) and the cell number change came to -0.41%.

Turning to `COc1ccccc1NC(=O)C1CCCN(c2ncnc3c2nc2n3CCCCC2)C1` (stereo unspecified), the molecule was classed as inactive and the cell number change is -12.6%.

`CSC1=NC2(CCCCC2)C2=C(CCCC2)N1`: the Potency is 5.8 µM (active) and the cell number change is -4.54%.

As to `Cc1ccc(/C=C/S(=O)(=O)NCC(=O)OCC(=O)N2CC(=O)Nc3ccccc32)cc1`, the “lipid storage change, negative = inhibition” value is -12.9% (inactive) and the cell number change was 5.37%.
